Laboratory results reported in PMC5540273 (PLoS ONE, 2017).

Columns and labels:
Settings in all cases: concentration: 1 μM,replicates: in singlicate; n = 1
STK36 = test system: STK36
STK39 = test system: STK39
SYK = test system: SYK
SgK110 = test system: SgK110
TAK1 = test system: T1, TAK1
T1 construct: gene MAP3K7

TAOK1 = test system: TAOK1
TAOK2 = test system: TAOK2
TAOK3 = test system: TAOK3
TBK1 = test system: TBK1
TEC = test system: TEC
TESK1 = test system: TESK1
TGFBR1 = test system: TGFBR1
TGFBR2 = test system: TGFBR2
TIE1 = test system: TIE1
TIE2 = test system: T2, TIE2
T2 construct: gene TEK

TLK1 = test system: TLK1
TLK2 = test system: TLK2
TNIK = test system: TNIK
TNK1 = test system: TNK1
TNK2 = test system: TNK2
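Note: KINOMEscan kinase panel screen.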

SMILES | %Inh (STK36) [%] | %Inh (STK39) [%] | %Inh (SYK) [%] | %Inh (SgK110) [%] | %Inh (TAK1) [%] | %Inh (TAOK1) [%] | %Inh (TAOK2) [%] | %Inh (TAOK3) [%] | %Inh (TBK1) [%] | %Inh (TEC) [%] | %Inh (TESK1) [%] | %Inh (TGFBR1) [%] | %Inh (TGFBR2) [%] | %Inh (TIE1) [%] | %Inh (TIE2) [%] | %Inh (TLK1) [%] | %Inh (TLK2) [%] | %Inh (TNIK) [%] | %Inh (TNK1) [%] | %Inh (TNK2) [%]
Cc1ccc2c(-c3ccnc(Nc4ccc(C(F)(F)F)cc4)n3)cnn2n1 [GW819776] | 9 | 6 | 42 | 20 | 2 | 1 | 23 | 0 | 48 | 9 | 0 | 21 | 60 | 0 | 6 | 18 | 17 | 9 | 13 | 0
CN(c1ccccc1CNc1nc(Nc2ccc3c(c2)CC(=O)N3)ncc1C(F)(F)F)S(C)(=O)=O | 8 | 0 | 86 | 0 | 76 | 92.7 | 6 | 86 | 48 | 0 | 0 | 0 | 16 | 90.6 | 49 | 0 | 0 | 1 | 83 | 53
CC(=O)Nc1ccc(-c2cc3ncnc(SCC(=O)O)c3s2)cc1 | 1 | 0 | 1 | 0 | 17 | 0 | 0 | 0 | 15 | 0 | 6 | 7 | 46 | 17 | 6 | 20 | 8 | 16 | 0 | 0
O=C(Nc1cccc(Oc2ccc3nccn3n2)c1)Nc1cccc(C(F)(F)F)c1 | 0 | 0 | 0 | 16 | 0 | 0 | 0 | 0 | 8 | 0 | 11 | 4 | 0 | 75 | 5 | 14 | 0 | 51 | 26 | 0
CSc1nccc(-c2c(-c3ccc(F)cc3)ncn2CCCN2CCOCC2)n1.Cl [SB-217146] | 0 | 0 | 5 | 3 | 3 | 0 | 45 | 6 | 33 | 2 | 0 | 0 | 0 | 0 | 0 | 0 | 15 | 0 | 26 | 0
O=C(NOCC1CC1)c1cc(Br)c(F)c(F)c1Nc1ccc(I)cc1Cl | 0 | 0 | 13 | 0 | 0 | 0 | 27 | 0 | 5 | 0 | 0 | 0 | 0 | 0 | 16 | 47 | 0 | 12 | 0 | 0
Cl.Cl.NC[C@H](CC1CCCCC1)NC(=O)c1ccc(-c2ccnc3[nH]ccc23)s1 [GSK1581428] | 0 | 7 | 20 | 95.3 | 64 | 87 | 0 | 14 | 29 | 0 | 0 | 0 | 0 | 100 | 0 | 1 | 4 | 12 | 0 | 0
Cl.Nc1n[nH]c2cc(-c3ccccn3)ccc12 [GSK2189892] | 0 | 0 | 7 | 0 | 2 | 0 | 0 | 0 | 6 | 0 | 22 | 0 | 0 | 0 | 0 | 0 | 0 | 5 | 0 | 15
CC(=O)Nc1nc2cnc(Nc3cc(NC(=O)c4cccc(CC(C)(C)C#N)c4)ccc3C)nc2s1 | 8 | 22 | 0 | 0 | 41 | 0 | 0 | 0 | 12 | 7 | 0 | 9 | 0 | 20 | 2 | 0 | 0 | 0 | 7 | 0
